Screening data deposited in PubChem BioAssay by National Center for Advancing Translational Sciences (NCATS).
The list is not random: actives were taken first. Their share in the collection is about 13%.
Marburg entry inh = Marburg virus entry inhibition | 300,000 tested, 1.8% active | Marburg virus pseudotyped entry inhibition, cell reporter | Potency, µM (titrated, usually from 37.8 µM), for inactives: at the highest dose activity change, negative = inhibition, hits mostly inhibitors; calls by dose curve; tested in HEK293 cells; also: potency is read from the fitted curve at half-maximal effect; % is scaled to controls: 0 for no effect and ±100 for the full control effect
CHX counter = counter-screen hit for Shiga toxin inhibitors, cycloheximide; AID 2314; 300,000 tested, 12% active; cell reporter, cycloheximide protein synthesis inhibition counterscreen; max response, %; in the data active = max response mostly above about 13%, no sharp cut-off; inactive = mostly below about 14%; also: read at 38.3 µM for the half of the compounds with a filed dose; 0% is about no effect
LASV entry inh = inhibitors of Lassa virus binding or cell entry. Lassa virus pseudotype entry inhibition, cell reporter. Potency, µM (top dose mostly 37.9 µM), for the others: at the top dose activity change, negative = inhibition, usual class: inhibitors. 300,000 tested, 1.2% active. AID 540256; calls by dose curve; tested in HEK293 cells; also: potency is read from the fitted curve at half-maximal effect; % is scaled to controls: 0 for no effect and ±100 for the full control effect; nearly all actives have a fitted effect of over 50% in size
Shiga inhibitor = inhibitors of Shiga toxin in Vero cells; Vero cells, Shiga toxin protein synthesis inhibition reporter; inhibition, % at 38.7 µM; 290,000 tested, 9.2% active; AID 2315; in the data active = inhibition mostly above about 28%, no sharp cut-off; inactive = mostly below about 43%; also: 0% is about no effect
HCV inh = HCV inhibition; Huh7.5.1 HCVcc-Cre infection, luciferase reporter, 44 h; 340,000 tested, 3.4% active; AID 651820; Potency, µM (highest dose often 41.8 µM), without a hit: top-dose activity change, negative = inhibition, most hits filed as inhibitors; active = well fitted inhibition curve with a large enough effect; inconclusive = small, poorly fitted or top-dose-only effect, or another doubt; inactive = no such curve, though single readings can be large or run the other way; also: potency is read from the fitted curve at half-maximal effect; % is scaled to controls: 0 for no effect and ±100 for the full control effect
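Whole-lifecycle infectious HCVcc-Cre system; cells 1,000/well, compound then virus (~0.5 moi) added 4 h after plating, 44 h culture. Luciferase read 15 sec following 15 min substrate incubation, room temp.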
FMDV antiviral = foot and mouth disease virus antiviral activity; 410,000 tested, 1.2% active; FMDV antiviral cell-based qHTS; AID 1159524; Potency, µM (top dose mostly 57.9 µM), without a hit: at the top dose activity change, negative = inhibition, hits mostly inhibitors; calls by dose curve; tested in HEK293T cells; also: read-out not given here; potency is read from the fitted curve at half-maximal effect; % is scaled to controls: 0 for no effect and ±100 for the full control effect; nearly all actives have a fitted effect of over 45% in size
An asterisk follows results filed as active; ? = inconclusive; . = not tested or not shown; [ ] = dose if it differs, or a comment.

SMILES	Marburg entry inh	CHX counter	LASV entry inh	Shiga inhibitor	HCV inh	FMDV antiviral
Cc1ccc(C(=O)CCC(=O)Nc2ccc(C)cc2C)cc1	.	.	6%[46.1 µM]	.	.	-4%
CNC(=S)Nc1cccc(-c2cnc3ccccc3n2)c1	?	26*	?	58*	-8%	29%
Cc1cc(C)c2c(CC(=O)Nc3ccc(S(=O)(=O)Nc4nc(C)cc(C)n4)cc3)coc2c1	0%[46.1 µM]	.	5%[46.1 µM]	.	.	57%
CCOc1ccc(S(=O)(=O)N(C)CC(=O)NC2CCCC2)cc1	12%	-2	-7%	-6	.	1%
CCC1=NN(C(=O)c2ccccc2[N+](=O)[O-])C(O)(c2ccccc2)C1 (stereo not given)	.	.	.	.	.	-12%
CSCC(=O)N1CCCC(CNC(=O)c2ccccc2Cl)C1 (stereo not given)	-2%[46.1 µM]	15*	3%[46.1 µM]	28	12%	-11%
Cc1ccc2c(c1)nnn2C1CCN(CC(=O)Nc2ccc(F)cc2)CC1	-15%[46.1 µM]	1	7%	-4	-7%	-27%
COc1ccc(CCC(=O)NNC(=O)Nc2ccc(C(C)C)cc2)cc1	5%[46.1 µM]	-1	-16%[46.1 µM]	-4	7%	1%
O=C(Oc1ccc(F)cc1)c1cccnc1	.	3	.	-5	2%	-11%
Cc1ccc(S(=O)(=O)N(C)c2ccc(OCC(=O)OCc3c(C)noc3C)cc2)cc1	28%[46.1 µM]	2	-4%	-3	3%	6%
CN(C)S(=O)(=O)c1ccc(NC=C(C#N)C#N)cc1	.	-4	.	12	2%	-19%
Cc1nc2sc3c(c2c(=O)n1/N=C/c1cccnc1)CCCC3	5%[46.1 µM]	-2	-6%	-6	?	-17%
COc1ccc(-c2noc(CCCC(=O)NC3CCCC3)n2)cc1	?	-1	?	-4	13µM*	?
Nc1cc(C(=O)O)ccc1N1CCCCCC1	-9%	-3	-12%	-17	5.6µM*	.
O=C(Cc1cccc2ccccc12)NC(NC(=S)Nc1ccccc1Cl)C(Cl)(Cl)Cl (stereo not given)	5.6µM*	-3	?	-16	?	-20%
COc1ccccc1NC(=O)COc1coc(CN2CCN(c3ccccc3)CC2)cc1=O	-29%	.	?	.	-15%	?
Cc1ccc(C(=O)N2CCC(C(=O)NC3CCCCCC3)CC2)cc1	3%[46.1 µM]	28*	10%[46.1 µM]	56	3%	17%
O=C(Nc1ccc(NC(=O)c2ccco2)nc1)c1cccc(F)c1	?	40*	10µM*	82*	?	-2%
COCCn1c(C)cc(C(=O)CSc2nnnn2C2CCCC2)c1C	?	.	1.3µM*	.	-16%	13µM*
COc1cccc(-c2cc3c(c(OC)c2)OCCN(Cc2cccn2-c2ccccn2)C3)c1	.	.	.	.	.	1%
COc1ccc(N(CC(=O)NCc2ccccc2)C(=O)CCC(=O)Nc2cc(C)ccn2)c(OC)c1	?	-4	?	-12	10%	-17%
Clc1ccc(N2COC3c4cccc5cccc(c45)C32)cc1 (stereo not given)	-18%	13	15%	49*	6%	-21%
FC(F)(F)c1cc(-c2ccco2)nc(NCc2ccccc2)n1	-13%	3	0%	46	?	-26%
CC(=O)N(c1ccccc1)C1CCCC1	3%	-2	13%	0	14%	-10%
COc1ccccc1C/C(N)=N/OC(=O)COc1ccc2ccccc2c1	3%	-3	15%	-9	-5%	.
SMILES	Marburg entry inh	CHX counter	LASV entry inh	Shiga inhibitor	HCV inh	FMDV antiviral
COc1ccccc1CC1C(=O)C2CCN1CC2 (stereo not given)	?	-4	8%	0	-1%	-18%
Cc1nc(C(C)NC(=O)c2cc(COc3ccc(F)c(F)c3)on2)cs1 (stereo not given)	.	18*	.	9	-19%	21%
CCCn1c(NCc2cc(OC)ccc2OC)nc2ccccc21	-28%	27*	2%	53	?	27%
COc1ccc(-c2nc3n(c(=O)c2C#N)CCS3)cc1OC	.	-1	.	-17	4%	-4%
COc1cccc(NC(=O)CNC(=O)c2ccc(C)cc2)c1	.	6	.	4	8%	9%
COc1ccc(CCC(=O)Nc2ccc3c(c2)OCCO3)cc1	7%	26*	15%	39	12%	22%
Cc1ccc(OCc2nnc(SCC(=O)Nc3ccc4c(c3)OCO4)n2C)cc1	2%	8	-1%	12	?	23%
O=C(Nc1ccccc1CC[N+](=O)[O-])N1CCN(c2ccccc2)CC1	10µM*	13	-2%	-6	-7%	-8%
Cc1ccc(NC(=O)CCNS(=O)(=O)c2ccc3[nH]c(=O)oc3c2)cc1N(C)C	.	-4	.	-5	17%	19%
O=C(COC(=O)c1ccc(F)cc1)NCC1CCCCC1	.	.	.	.	2%	-10%
Cc1cc(/C=C2\SC(=Nc3ccc(F)cc3)NC2=O)c(C)n1-c1ccc(S(N)(=O)=O)cc1	?	-3	?	-25	3.5µM*	35µM*
COC(=O)c1sccc1NC(=O)c1c(Cl)cccc1Cl	.	-1	.	61	6%	-16%
Cc1nc(C/C(=N\N)c2ccc(O)cc2O)cs1	1%	25*	10%	64	23%	-2%
CN1CCN(CCCCC(=O)c2ccccc2)CC1	2%	-1	1%	24	0%	2%
Cc1ccc(NC(=O)COc2nc(C)cs2)cc1	10%	-1	-1%	-4	-2%	11%
Cc1ccc2c(=O)[nH]c(Nc3nc(C)cc(-c4ccccc4)n3)nc2c1	.	7	.	8	-2%	7%
O=C(Nc1cccc(Cl)c1)Nc1cccc(C(=O)O)c1	?	35*	?	76*	14%	14µM*
Nc1ccc(C(=O)OCc2nc3cc4ccccc4cc3[nH]2)cc1	1.6µM*	14	2.6µM*	48*	-28%	20%
Cc1ccc(-n2ncc3c(N4CCCCC4)ncnc32)cc1Cl	.	.	?	.	.	25µM*
Cc1ccc(CNC(=O)COC(=O)Cc2ccc(-c3ccccc3)cc2)cc1	17%	-1	5%	14	-15%	-11%
COc1ccc(/C=C/C(=O)Nc2cc(C(F)(F)F)ccc2Cl)cc1	0%	1	-14%	-11	-8%	.
CCN(C(=O)c1cc2cc(OC)ccc2oc1=O)c1cccc(C)c1	13%	10	-22%	-4	0%	-20%
Cc1nc2c(C(=O)NCc3ccco3)cnn2c(C)c1Cc1ccc(F)cc1Cl	?	-3	-11%	-16	13µM*	?
O=C(NCCN1C(=O)S/C(=C/c2cccnc2)C1=O)c1cccs1	.	.	.	.	2%	-7%
O=C1CCCC/C1=N\Nc1ccc(OCc2ccccc2)cc1	4%	21*	-23%	56*	-11%	13%
COc1ccc(NC(=O)Cc2c(F)c(F)c(F)c(F)c2F)cc1OC	7%[46.1 µM]	-3	22%[46.1 µM]	-2	5%	3%
